# Screens as filed in PubChem BioAssay.
# Compounds with a hit are over-represented: about 2.7% of the library has one in this group of screens.
# GLP1R ag = qHTS of GLP-1 Receptor Agonists. Glucagon-like peptide 1 receptor (Homo sapiens), P43220. HEK293 GLP-1R CRE-luciferase, luminescence, 4-6 h; cells express a hypersensitive GLP-1R form. Potency, µM (titrated, usually from 45.6 µM), for the others: top-dose activation, actives largely listed as activators. 380,000 compounds, 0.007% hits. AID 624172, 2012; note: % of control where 0% means no effect
# IDH1 R132H inh = qHTS for Inhibitors of mutant isocitrate dehydrogenase 1 (IDH1): qHTS | 390,000 compounds, 0.093% hits | Potency, µM (titrated, usually from 76.6 µM), without a hit: at the top dose activity change, negative = inhibition, actives largely listed as inhibitors | Isocitrate dehydrogenase [NADP] cytoplasmic (Homo sapiens), O75874 | IDH1-R132H enzyme, NADPH consumption, diaphorase/resazurin fluorescence; note: % is set by controls: 0 for no effect and ±100 for the full control effect; nearly all actives have a fitted effect of over 65% in size
# Target sequence (O75874 whole entry R132H, stated change not applied): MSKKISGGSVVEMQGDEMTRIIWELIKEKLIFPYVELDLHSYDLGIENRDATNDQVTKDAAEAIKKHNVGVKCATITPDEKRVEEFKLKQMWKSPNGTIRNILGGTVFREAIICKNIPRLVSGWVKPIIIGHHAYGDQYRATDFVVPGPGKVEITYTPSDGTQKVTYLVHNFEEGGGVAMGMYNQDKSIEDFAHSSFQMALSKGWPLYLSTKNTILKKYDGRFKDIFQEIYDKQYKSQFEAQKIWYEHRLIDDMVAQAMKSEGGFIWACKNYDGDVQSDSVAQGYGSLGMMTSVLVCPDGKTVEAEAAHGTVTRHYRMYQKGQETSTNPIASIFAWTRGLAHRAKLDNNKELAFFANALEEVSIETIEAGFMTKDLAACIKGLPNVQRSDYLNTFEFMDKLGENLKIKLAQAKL
#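 IDH1-R132H (0.5 ug/mL) preincubated 30 min with compound, then NADPH (0.016 mM) and alpha-KG (2 mM) added; 80 min at RT, pH 7.5. Remaining NADPH coupled via diaphorase/resazurin to fluorescence (540/590 nm); concentration-response curves normalized to no-enzyme control.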
# HEK293 tox = qHTS of GLP-1 Receptor Inverse Agonists: Cytotox Screen; HEK293 cAMP-luciferase reporter cells, luminescence, 24 h; Potency, µM (highest dose often 38.3 µM), inactives show at the top dose activity change, negative = inhibition, usual class: inhibitors; 410,000 compounds, 0.13% hits;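 note: loss of luciferase light is scored as toxicity; % is set by controls: 0 for no effect and ±100 for the full control effect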
#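 A 23 nL compound transfer followed 12 hours of cell culture at 37 deg C; exposure then lasted 24 hr. Luciferase assay detection reagent was dispensed and plates read for luminescence after a 12 min room-temperature wait.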
# TrxR1 substrate = qHTS Assay for Substrates of Mammalian Selenoprotein Thioredoxin Reductase 1 (TrxR1): qHTS; Thioredoxin reductase 1, cytoplasmic (Rattus norvegicus), O89049; Potency, µM (series often up to 114 µM), inactives show at the highest dose activity change, negative = substrate turnover; purified TrxR1 substrate turnover, NADPH consumption readout; 390,000 compounds, 0.01% hits; note: % is set by controls: 0 for no effect and ±100 for the full control effect; nearly all actives have a fitted effect of over 50% in size
#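 Rat TrxR1, dispensed at 90 nM, was prereduced with 400 uM NADPH (final) for 5 min at ~22 deg C, then incubated with compound 15 min before 400 uM selenite. A first-read NADPH fluorescence drop versus no-compound background flagged substrates.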
# TrxR1 inh = qHTS Assay for Inhibitors of Mammalian Selenoprotein Thioredoxin Reductase 1 (TrxR1): qHTS; Potency, µM (series often up to 114 µM), for inactives: top-dose activity change, negative = inhibition, usual class: inhibitors; recombinant rTrxR1, NADPH fluorescence consumption, selenite substrate; Thioredoxin reductase 1, cytoplasmic (Rattus norvegicus), O89049; AID 588453, 2011; 390,000 compounds, 1% hits; note: % is set by controls: 0 for no effect and ±100 for the full control effect; nearly all actives have a fitted effect of over 65% in size
#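 Rat TrxR1 (90 nM in the dispensed reagent) was pre-reduced with 400 uM NADPH for 5 min at room temperature, then incubated with compound for 15 min. After 400 uM selenite was added, NADPH fluorescence (Ex 340/Em 450 nm) was followed for 8 min.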
# GLP-1R inv ag = qHTS of GLP-1 Receptor Inverse Agonists (Inhibition Mode); Glucagon-like peptide 1 receptor (Homo sapiens), P43220; HEK293 GLP-1R CRE-luciferase, luminescence, 24 h; GLP-1R form is constitutively active; Potency, µM (doses to about 38.3 µM), inactives show at the highest dose activity change, negative = inhibition, usual class: inhibitors; 410,000 compounds, 1.6% hits; AID 624417, 2012; note: % is set by controls: 0 for no effect and ±100 for the full control effect; nearly all actives have a fitted effect of over 55% in size
#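 HEK293 cells stably co-expressing a cAMP-responsive luciferase reporter and constitutively active GLP-1R were seeded, incubated 12 h, then exposed to compounds for 24 h at 37 C. Luminescence was read 12 min after detection reagent; inverse agonists lower signal.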
# * = called active by the depositor; u = inconclusive; x = no result given; [ ] = dose if it differs, or a comment. Calls come from the whole dose curve; as a rule, active = well fitted curve in the direction sought with a large enough effect; inconclusive = small, poorly fitted or top-dose-only effect, or another doubt; inactive = no such curve, though single readings can be large; an effect the other way counts as inactive or inconclusive. Potency is the fitted concentration of half-maximal effect.
SMILES,GLP1R ag,IDH1 R132H inh,HEK293 tox,TrxR1 substrate,TrxR1 inh,GLP-1R inv ag
COC(=O)N/N=C/c1cn(CCOc2ccccc2)c2ccccc12,24%,4%,5%,7%[11.4 µM],16%[11.4 µM],u
Cc1nc(N)nc(N)c1CCCc1ccc(Cl)c(Cl)c1,11%,6%,-30%,-16%[11.4 µM],24%[11.4 µM],7.1µM*
COc1ccc(S(=O)(=O)N2CCN(C(=O)C3COc4ccccc4O3)CC2)cc1 (stereo unspecified),3%,4%,0%,-4%,50µM*,-14%
CC(C)(C)OC(=O)N1CCC(c2cc(-c3cccs3)n[nH]2)CC1,21%,-4%,-4%,-6%,3%,10µM*
N#C/C(=C\c1ccc(OCc2ccc(C(=O)O)cc2)cc1)C(=O)NCc1ccccc1,-5%,6%,0%,-11%,-20%,17%
CC(C)(C)OC(=O)N(Cc1ccccc1)Cc1ccccc1OCc1cccc(NC(=O)C2CCC2)c1,13%,-2%[38.3 µM],7%,0%,23%,u
COc1cccc(/C=C/c2nccc3ccccc23)c1OC,x,x,x,-6%,4%,x
O=C1C(Cc2ccccc2)Nc2ncnc(N3CCCCC3)c2N1Cc1ccc(Cl)cc1 (stereo unspecified),4%,-15%,0%,1%,3%[57.1 µM],13µM*
O=C1S/C(=C\C=C\c2ccco2)C(=O)N1c1ccccc1,0%,-2%,0%,0%,50µM*,62%
COc1ccc(CC(=O)n2[nH]c(=O)c3ccccc3c2=O)cc1OC,3%,5%,11%,5%[11.4 µM],17%[11.4 µM],11%
COc1cc(OC)c(NC(=O)C2=C(C)C(=O)OC23CCCCCC3)cc1Cl,x,-4%,-5%,-4%,6%,-27%
CCOC(=O)c1c(C)c(C(=O)N2CCN(C(=O)c3ccco3)CC2)c(C)n1C,7%,-1%,4%,6%[57.1 µM],-2%[57.1 µM],7%
c1ccc2c(-c3cncc4ccccc34)cncc2c1,4%,0%,-7%,15%,8%,2µM*
CC(C)(C)NC(=O)C(c1ccc(Cl)cc1)N(Cc1ccco1)C(=O)CCl (stereo unspecified),0%,2%,-2%,4%,13µM*,-23%
CC(=O)O[C@@]12CO[C@@H]1C[C@H](O)[C@@]1(C)C(=O)[C@H](O)C3=C(C)[C@@H](OC(=O)C(O)[C@@H](NC(=O)OC(C)(C)C)c4ccccc4)C[C@@](O)([C@@H](OC(=O)c4ccccc4)[C@H]21)C3(C)C (stereo partly specified),4%,x,x,3%,5%,x
CC(=O)c1cn(CCOc2cc(C)ccc2C)c2ccccc12,-8%,5%,-6%,5%,14%,1%
CN(CC(=O)Nc1cccc(F)c1)C(=O)c1cc2c(s1)CCCCC2,13%,9%,-8%,7%,23%,u
CCOC(=O)C(=Cc1ccc(-n2cncn2)cc1)C(=O)OCC,-9%,2%,u,5%,22µM*,u
C#CC(=O)CC1(CN(Cc2ccccc2)C(=O)OC(C)(C)C)CCCCC1,-3%,-3%,-8%,-5%,2µM*,-11%
CC(C)(C)Cc1c(-c2ccc(Cl)cc2)nc2ccc(Br)cn12,-3%,0%,u,x,x,10µM*
C=CCOc1ccc(/C=C/C(=O)OCC(=O)NCc2cccc(OC)c2)cc1,1%,2%,-3%,-6%,-4%,-20%
O=C(COc1ccccc1)NC1CCCCC1,-5%,-3%,7%,-2%,7%,0%
CCOCCCNC(=O)NC(CCC(C)C)c1c(-n2cccc2)sc2c1CCN(C)C2 (stereo unspecified),x,4%,8%,-11%,-12%,3%
Cc1cc2oc(=O)cc(Cn3ncc(Cl)c(Cl)c3=O)c2cc1Cl,9%,4%,-14%,-5%[57.1 µM],u,157%
CCOC(=O)c1cccc(NC(=O)CCS(=O)(=O)c2ccc3c(c2)CC(=O)N3C)c1,x,5%,5%,-7%[57.1 µM],-8%[57.1 µM],5%
SMILES,GLP1R ag,IDH1 R132H inh,HEK293 tox,TrxR1 substrate,TrxR1 inh,GLP-1R inv ag
CCOC(=O)c1cnc2c(ccc3ccccc32)c1Nc1cccc(C(F)(F)F)c1,x,18%,-1%,3%,18%,19%
O=C(CCN1CCCCC1)c1cccc(Cl)c1,1%,8%,-17%,12%[57.1 µM],0.35µM*,19%
CCO[C@@H]1OC(C(=O)N2CCN(Cc3ccc4c(c3)OCO4)CC2)=C[C@H](C2CCCCC2)[C@H]1CCCO,14%,u,-26%,-9%,-2%,11µM*
CC(=O)c1ccc(NC(=O)c2ccc3nc(-c4ccco4)c(-c4ccco4)nc3c2)cc1,-6%,6%,-21%,1%,2.5µM*,u
CC(C)Cc1nc2ccccc2n1CCc1ccccc1,18%,2%,u,7%[57.1 µM],8%[57.1 µM],13µM*
CCc1ccc(NC(=O)c2cnn3ccccc23)cc1,-5%,8%,18%,-4%,9%,5µM*
O=C(c1ccc(-c2ccccc2Cl)o1)N1CCCCCCC1,u,0%,-16%,2%[57.1 µM],6%[57.1 µM],5.6µM*
C=CCc1cccc(/C=N/c2ncccc2O)c1O,-7%,7%,-8%,11%,14µM*,1%
CCOC(=O)C1Nc2ccc(OC(F)(F)F)cc2C2C=CCC12 (stereo unspecified),-2%,-15%,3%,12%[57.1 µM],u,5%
CC(Oc1ccc(F)cc1)C(=O)Nc1sc2c(c1C(=O)NCc1cccnc1)CCCC2 (stereo unspecified),1%,11%,-24%,24%[57.1 µM],29%[57.1 µM],10µM*
Cc1ccc(CSC2=Nc3ccccc3C3=NC(CCC(=O)NCc4cccs4)C(=O)N23)cc1 (stereo unspecified),x,15%,-1%,4%[57.1 µM],-3%[57.1 µM],19%
CC(=O)[C@]1(O)Cc2c(O)c3c(c(O)c2[C@@H](O[C@H]2C[C@H](N)[C@H](O)[C@H](C)O2)C1)C(=O)c1c(O)cccc1C3=O,-8%,x,x,x,x,x
CCC(CC)C(=O)Nc1nnc(S(=O)(=O)N2CCCCCC2)s1,16%,6%,-3%,4%,23%,7.9µM*
